D2 PAM-1: potentiates the human D2 dopamine receptor allosterically; P14416; DiscoveRx D2 beta-arrestin cells, luminescence, 90 min; 100% = 57 uM dopamine signal; potentiation, % (test concentration not listed); hit rate 0.23% among 360,000; in the data active = potentiation above about 50%
Target sequence (P14416 whole entry, looked up): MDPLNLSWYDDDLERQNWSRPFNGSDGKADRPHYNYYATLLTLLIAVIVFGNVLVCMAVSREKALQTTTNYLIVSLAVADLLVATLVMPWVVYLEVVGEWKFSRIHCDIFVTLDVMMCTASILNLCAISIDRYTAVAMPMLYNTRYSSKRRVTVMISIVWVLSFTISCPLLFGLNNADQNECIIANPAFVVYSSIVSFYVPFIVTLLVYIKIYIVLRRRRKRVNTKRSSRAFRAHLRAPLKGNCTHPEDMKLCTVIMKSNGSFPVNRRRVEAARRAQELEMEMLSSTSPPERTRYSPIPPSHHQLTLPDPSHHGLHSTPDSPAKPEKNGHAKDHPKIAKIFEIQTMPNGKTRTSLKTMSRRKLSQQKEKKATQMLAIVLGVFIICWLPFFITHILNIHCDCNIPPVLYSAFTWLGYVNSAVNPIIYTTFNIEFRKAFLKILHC
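PathHunter beta-arrestin assay in DiscoveRx D2 cells. Compounds were added with an EC20 of dopamine (50 nM final) for 90 min at 37 deg C. Luminescence was read 1 h after detection reagent, with 57 uM dopamine as the EC100 control.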
D2 antagonist: antagonizes the human D2 dopamine receptor; AID 485344; P14416; hit rate 2% among 340,000; inhibition, % at 10 µM; HEK293 TREx D2 cells, calcium flux, dopamine EC80; in the data active = inhibition above about 30%; inactive = below that, where a call was filed; note: 0% is about no effect
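Antagonism is scored as inhibition of an EC80 dopamine-evoked calcium signal in a force-coupled, tetracycline-inducible HEK293 T-REx D2 line, with compound present 180 s before agonist.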
D2 ag-1: human D2 receptor agonism in beta-arrestin assay | DiscoveRx PathHunter D2 beta-arrestin, luminescence, 90 min; 100% = 57 uM dopamine signal | activation, % (no concentration beside the values) | AID 624465 | hit rate 0.084% among 360,000; in the data active = activation above about 40%
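DiscoveRx PathHunter D2 beta-arrestin cells (2,100/well) attached overnight, then compound-stimulated 90 min at 37 C in HBSS/10 mM HEPES/0.1% Tween-20 buffer; beta-galactosidase complementation read by luminescence after 1 h at ambient temperature. Dopamine 57 uM final (EC100) as control.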
D2 ag-2: activates the human D2 dopamine receptor | P14416 | HEK293 T-REx D2 cells, calcium flux agonist mode | activation, % at 2 µM | hit rate 0.53% among 340,000;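 active = activation over 3 SD above normal in the single-dose calcium agonist read, cut at about 30% in these data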; note: 0% is about no effect
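Calcium-flux readout, 1 cycle/sec over 180 s following compound pin transfer, in inducible HEK293 Trex D2 cells (force-coupled); dopamine controls included. Positive calcium responses during this window marked compounds as potential agonists.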
D2 PAM-2: positively modulates the human D2 dopamine receptor allosterically; P14416; HEK293 T-REx D2, calcium flux, EC20 dopamine potentiation; potentiation, % at 10 µM; hit rate 0.34% among 340,000; AID 485347;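 active = potentiation over 3 SD above the plate norm, cut at about 30% in these data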; note: 0% is about no effect
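Primary screen. Calcium kinetics in induced HEK293 T-REx D2 cells: compound pre-addition 180 s, EC20 dopamine, 180 s more.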
The depositor's hits bear a star; / = no result given. Only some compounds are listed: those with a hit (about 2.4% of all), similar ones and a draw of the others.

SMILES	D2 PAM-1	D2 antagonist	D2 ag-1	D2 ag-2	D2 PAM-2
COc1ccc(CNC(=O)c2cc(C3CC3)nc3c2cnn3C(C)C)cc1OC	-3	1	0	0	-10
COC(=O)CSc1nnc(-c2ccc(S(=O)(=O)NCc3ccccc3Cl)cc2)o1	29	33*	3	0	10
CCOC(=O)c1c(C)[nH]c(C)c1C(=O)COC(=O)c1ccc(S(=O)(=O)C(F)F)cc1	8	39*	0	0	14
COc1ccc(OC)c(C2C3=C(CCCC3=O)Nc3c2c(=O)n(C)c(=O)n3C)c1 (stereo unspecified)	-11	29	0	1	32*
Cc1cc(NC(=O)CCS(=O)(=O)c2cc(Br)cc3c2N(C(=O)C2CC2)CC3)ccc1Br	/	/	/	0	/
CCOc1ccc(OCC(O)CN2CCc3ccccc3C2)cc1 (stereo unspecified)	-9	50*	-1	3	-22
CC1CCC(NC(=O)CCNS(=O)(=O)c2ccccc2)CC1 (stereo unspecified)	2	12	-2	1	-8
O=C1c2ccccc2-c2onc3ccc(NCCCn4ccnc4)c1c23	67*	28	9	49*	-10
O=C(c1ccc([N+](=O)[O-])o1)N1CCN(c2nc3c(Cl)cccc3s2)CC1	69*	0	10	0	2
CCOC(=O)C1CCN(C(=O)c2cc3ccc4ccc(C)[nH]c4c3n2)CC1	/	/	/	0	5
Cc1ccnc(NC(NC(=O)C(C)C)(C(F)(F)F)C(F)(F)F)c1	-9	32*	-2	0	4
Cc1ccc(C)n1-c1c(C(=O)NCCC(C)C)sc2ncccc12	/	/	/	-2	2
CN(C)CCCN1c2ccccc2Sc2ccc(Cl)cc21	-30	86*	0	1	-28
COC(=O)c1ccc(C(=O)OC)c(NC(=O)c2cnn3c(C(F)F)cc(-c4ccccc4)nc23)c1	/	/	/	-1	-3
CCCNC(=O)c1cc(C2CCCCN2C(=O)c2cc(OC)c(C)c(OC)c2)on1 (stereo unspecified)	3	/	7	/	/
Cc1ccc(CSc2nnc(CS(=O)Cc3ccc(Cl)cc3Cl)n2C)cc1 (stereo unspecified)	7	-9	0	0	5
O=C(CSc1nc2ccccc2s1)N1CCOCC1	4	-19	-1	1	15
CCOC(=O)c1ccc(NC(=O)Oc2ccccc2)cc1	-4	-2	0	1	33*
O=C(CCN1C(=O)/C(=C/c2ccc(F)cc2)SC1=S)NC1C=CS(=O)(=O)C1 (stereo unspecified)	-8	-9	1	0	56*
Cc1[nH]c2ccccc2c1/C=N/Nc1ccc(F)cc1F	/	31*	/	1	1
N/C(=N\OC(=O)c1ccc(Br)cc1)c1ccccc1	13	-6	6	0	2
CCOC(=O)c1cc(S(=O)(=O)Nc2cc(OC)ccc2OC)[nH]n1	/	/	/	0	-8
COc1ccc2c(c1)CCc1c(C(=O)Nc3c(C)nn(Cc4ccc(Cl)c(Cl)c4)c3C)noc1-2	/	/	/	-1	22
Cc1ccc(SCC(=O)OCC(=O)N(C)CC(=O)Nc2ccccc2Cl)cc1C	6	33*	1	2	-1
C1CNCCNCCCNCCNC1	/	46*	/	-1	-1
SMILES	D2 PAM-1	D2 antagonist	D2 ag-1	D2 ag-2	D2 PAM-2
CC(C)c1ccc2occ(-c3nn[nH]n3)c(=O)c2c1	-2	32*	-4	1	-4
COc1cccc(CN2CCN(C(=O)c3cccc(OC)c3)CC2)c1	-18	4	-5	0	2
COc1ccc(-c2nc(SCC(=O)NC(C)CCc3ccccc3)n[nH]2)cc1 (stereo unspecified)	/	/	/	/	-5
Cc1[nH]oc(=O)c1N=Nc1ccccc1	57*	-7	15	0	4
Cc1ccc(C)c(CN2CCC(CNC(=O)Nc3ccc(C)c(C)c3)CC2)c1	-7	-16	0	0	-12
CCOC(=O)c1cc(-c2ccccc2)n(CC(=O)NC2CCC(C)CC2)c1C (stereo unspecified)	/	/	/	2	8

Screening data: PubChem, National Center for Advancing Translational Sciences (NCATS)
